Source: PubChem BioAssay
The list is not random: actives were taken first. Their share in the collection is about 5.2%.
EphB4 antag – antagonists of human EphB4-ephrin-B2 interaction; P54760; EphB4 LBD / TNYL-RAW-Alexa532 peptide, fluorescence polarization; inhibition, % at 7 µM; 97,000 tested, 0.15% active; AID 720;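 active means inhibition above the screen-wide mean inhibition plus 3 SD, cut at about 15% in these data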;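 further: 0% = DMSO wells and 100% = excess unlabeled TNYL-RAW peptide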
Calb biofilm kill – kills Candida albicans biofilms; C. albicans biofilm + clotrimazole, Alamar Blue; inhibition, % at 6 µM; 85,000 tested, 0.14% active; AID 834;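 active means inhibition above 20%; inactive means inhibition below 20%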;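 further: preformed 24 hr biofilms exposed to compound for 48 hr; 0% = biofilm without compound and 100% = blank killed by clotrimazole plus chlorhexidine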
PostGolgi ctrl – yeast control strain growth, post-Golgi counter-screen. 98,000 tested, 5% active. efflux-deficient yeast background strain, growth absorbance A615, 16 h. inhibition, % at 10 µM
PostGolgi yeast – growth inhibition of a yeast mutant, post-Golgi transport screen | post-Golgi transport phenotypic cell assay | inhibition, % at 10 µM | 98,000 tested, 0.9% active | AID 739;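 further: yeast cells grown in 1536-well plates; yeast grown about 18 h at 30C before absorbance read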
Starred values were filed as active, the others as inactive; nt = no result given. Unless noted, no stated cut-off is given here; in the data, active means inhibition above about 30%; inactive means the rest.

SMILES	EphB4 antag	Calb biofilm kill	PostGolgi ctrl	PostGolgi yeast
CCc1cc2c(SCC(=O)c3ccc(Cl)s3)ncnc2s1	2	9	36*	-4
Cc1cc(NC(=O)Cn2nnc3sc4c(c3c2=O)CCC(C(C)(C)C)C4)no1 (stereo not drawn)	-9	nt	31*	3
O=C(c1cc(-c2ccccc2O)on1)N1CCc2ccccc2C1	-1	0	56*	-1
CC(=O)n1c2c(c3ccccc31)OC(N)=C(C#N)C2c1ccc(C(C)C)cc1 (stereo not drawn)	4	nt	34*	18
CCc1c(C)nc2cc(-c3ccc(OC)c(OC)c3)nn2c1N1CCCC1	0	8	32*	-4
COc1ccc(-c2nn(C)c(=O)c3ccccc23)cc1NS(C)(=O)=O	-2	6	2	3
Cc1c(C(=O)NCc2cccnc2)oc2ccc(S(=O)(=O)N3CCCC(C)C3)cc12 (stereo not drawn)	nt	4	33*	6
Cc1ccc(C)c2c1cc(C)c1nnc(SCc3ccccn3)n12	1	nt	90*	36*
N#Cc1c(C(F)(F)F)cc(-c2ccco2)nc1SCc1ccccn1	-4	2	9	14
CCn1ncc(/C=N/NC(=O)c2ccc3c(c2)OCO3)c1C	3	nt	33*	3
N#C/C(=N\Nc1ccc(Cl)cc1)C(=O)c1ccccc1	2	nt	79*	7
CCc1nc(SCc2cc(Cl)ccc2OC)n[nH]1	1	8	29	-1
CCn1c(=NC(=O)c2ccc(N3C(=O)CCC3=O)cc2)sc2c(OC)ccc(OC)c21	-1	1	16	37*
N=C(N)N1CCc2ccccc2C1	nt	9	nt	nt
Cc1nc2cc(-c3cccc(F)c3)nn2c(N2CCOCC2)c1C	nt	7	nt	nt
Cc1[nH]c2ccccc2c1C1(O)C(=O)N(Cc2ccc3c(c2)OCO3)c2ccccc21 (stereo not drawn)	-7	8	31*	5
O=S(=O)(c1cccs1)N1CCN(CC(O)COc2cc(Cl)ccc2Cl)CC1 (stereo not drawn)	-3	7	33*	2
CCOC(=O)C1CCCN(CC(=O)Nc2c(C(=O)OC)[nH]c3ccc(Br)cc23)C1 (stereo not drawn)	-4	6	56*	1
Cc1ccc(C)n1-n1c(C)nc2sc3c(c2c1=O)CCCCC3	5	7	50*	-2
O=C(N/N=C/c1cccc(Oc2ccccc2)c1)c1ccccc1Br	5	nt	33*	-4
COc1ccc(N(CC(=O)NCc2cccs2)S(=O)(=O)c2c(C)n[nH]c2C)cc1	-9	6	0	-2
CCN(CC)c1ccc(-c2nn3c(-c4cccnc4)nnc3s2)cc1	3	nt	39*	-14
CCCCCCCCCCn1c2c(c(=N)c3c1CCC3)CCC2	-4	1	97*	11
CN(C)S(=O)(=O)c1ccc(NC(=O)c2ccc(Br)o2)cc1	0	1	-7	-5
CCOc1cc(N2CCOCC2)c(OCC)cc1NC(=O)CN1CCc2ccccc2C1	-2	4	39*	9
SMILES	EphB4 antag	Calb biofilm kill	PostGolgi ctrl	PostGolgi yeast
CCc1nc(SCC(=O)c2ccc(Cl)s2)c2oc3ccccc3c2n1	-5	14	22	-2
CCOc1ccc(NC2=NC(C(=O)NCc3ccccc3)CC(=O)N2)cc1 (stereo not drawn)	nt	7	0	1
CCOc1ccccc1CNC(=O)C1CCN(C(=O)c2sccc2-n2cccc2)CC1	2	nt	3	-1
OC(COc1ccc2cc(Br)ccc2c1)CN1CCN(c2ccccn2)CC1 (stereo not drawn)	-4	-3	37*	0
O=C(Nc1ccncc1)c1cccc(F)c1	1	-1	32*	16
c1ccc(-c2n[nH]c3c2CCC3)cc1	-10	4	5	-6
COc1ccc(CS(=O)(=O)/C(Cl)=C(/Cl)C(=O)Nc2ccc(OC)nc2)cc1	0	5	65*	29
O=C(Cc1c(O)c2ccccc2[nH]c1=O)N(Cc1ccccc1)Cc1ccccc1	-1	nt	14	36*
COc1ccc(Cl)cc1NC(=O)CN1CCC(n2nnc3cc(F)ccc32)CC1	-8	2	6	6
CCOP(=O)(c1ccccc1)C1(O)CCCCC1 (stereo not drawn)	1	0	-5	10
Cc1ccc(C(=O)N2c3ccccc3N(Cc3ccccc3)C(=O)C2(C)C)cc1	-2	5	20	6
Cn1c2ccccc2c2ncn(CCCN3CCOCC3)c(=O)c21	-8	6	0	8
CCCc1nc(NCC2CCCO2)c2nnn(Cc3ccccc3)c2n1 (stereo not drawn)	-4	8	nt	nt
COc1ccccc1-c1cc(C(=O)NC(C)c2ccccc2)no1 (stereo not drawn)	-11	8	61*	14
O=C(OCCCCN1C(=O)c2ccccc2C1=O)c1n[nH]c2ccccc12	0	-5	28	0
O=c1ccn(-c2cccc(C(F)(F)F)c2)nc1-c1ccn(-c2ccccc2F)n1	3	nt	22	3
c1ccc(-n2ncc3c(N4CCN(CCOc5cccc6ccccc56)CC4)ncnc32)cc1	-1	2	32*	1
CCOC(=O)c1c(NC(=O)CN2CCCCC2)sc2c1CCC(C=O)=C2Cl	0	nt	8	40*
Cc1sc(N/N=C/C=C/c2ccccc2)nc1-c1ccccc1	-8	nt	11	2
Fc1ccc2nc3n(c2c1F)CCCCCC3	4	5	40*	1
COC(=O)CCC(=O)NC(=S)Nc1cc(Cl)ccc1Cl	-11	nt	3	7
CN(C=O)CP(=O)(O)CN1CCCCC1	3	-1	2	4
Cc1cccc(C)c1NC(=O)c1ccc(-c2ccc(Cl)cc2Cl)o1	-5	-4	46*	-6
Cc1cc(/C=C(\C#N)C(=O)Nc2ccccc2)c(C)n1-c1ccc2c(c1)OCO2	-11	nt	55*	-6
NCCc1nnc(SCc2c(F)cccc2Cl)o1	-3	5	-1	-3
SMILES	EphB4 antag	Calb biofilm kill	PostGolgi ctrl	PostGolgi yeast
Cc1ccc(CO/N=C\Cc2snc(Sc3ncc(C(F)(F)F)cc3Cl)c2C#N)cc1	1	-1	15	-5
O=C(C1CC1)N1CCc2cc(Br)cc(S(=O)(=O)NC3CCCCC3)c21	nt	0	14	-2
Cc1cc(C)cc(NC(=O)NC2CCN(CC(=O)Nc3c(C)cc(C)cc3C)CC2)c1	6	7	nt	nt
Cc1cc2nc3c(nc2cc1C)C1(C(=O)O)CCC3(C)C1(C)C (stereo not drawn)	13	-4	32*	-7
N#C/C(=C\c1cccs1)Sc1nc2ccccc2s1	2	3	35*	-6
O=c1nc2n(c3sc4c(c13)CCC4)Cc1ccccc1-2	nt	6	nt	nt
CC(C(=O)OCC(=O)Nc1ccc(S(=O)(=O)N2CCCCC2)cc1)N1C(=O)c2ccccc2C1=O (stereo not drawn)	7	nt	1	2
